Experimental data published in the supplement of paper PMC8253809.

Tests used:
Test in all cases: growth inhibition (% activity, log2 RLU normalised to DMSO / staurosporine); higher = more growth inhibition
Details in all cases: 33 µM
[1] = test system: DIPGX29 (H3.3 K27M diffuse intrinsic pontine glioma line)
How it was run: (§1)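 Approved drugs were tested in triplicate at a single final concentration of about 33 μM for 7 days at 37 °C, 5% CO2, on pHGG cell lines and H9-derived neural stem cells. Readout was CellTiter-Glo luminescence, log2-transformed and scaled per plate to % activity between solvent and positive control wells. The median over replicates gives the growth-inhibition value.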

[2] = test system: DIPGX37 (H3.3 K27M diffuse intrinsic pontine glioma line)
How it was run: as §1

[3] = test system: DIPGX7 (H3.3 K27M diffuse intrinsic pontine glioma line)
How it was run: as §1

[4] = test system: DIPGX9 (diffuse intrinsic pontine glioma line)
How it was run: as §1

[5] = test system: HGGX39 (paediatric high-grade glioma line)
How it was run: as §1

[6] = test system: HGGX6 (H3.3 G34R paediatric high-grade glioma line)
How it was run: as §1

[7] = test system: HNSC
How it was run: as §1

[8] = test system: SUDIPGIV (diffuse intrinsic pontine glioma line)
How it was run: as §1

[9] = test system: SUDIPGVI (diffuse intrinsic pontine glioma line)
How it was run: as §1

[10] = test system: SUDIPGXIII (diffuse intrinsic pontine glioma line)
How it was run: as §1

SMILES	growth inhibition [1]	growth inhibition [2]	growth inhibition [3]	growth inhibition [4]	growth inhibition [5]	growth inhibition [6]	growth inhibition [7]	growth inhibition [8]	growth inhibition [9]	growth inhibition [10]
NCCCCCC(=O)O	0.867%	2.56%	2.76%	1.09%	2.5%	4.7%	0.436%	1.23%	0.903%	-1.64%
CCCNC(=O)NS(=O)(=O)c1ccc(Cl)cc1	2.28%	4.25%	2.73%	6.15%	3.29%	2.21%	9.27%	2.61%	2.64%	0.944%
CN/C(=N\CCSCc1nc[nH]c1C)NC#N	0.842%	1.91%	1.01%	0.766%	1.68%	1.98%	0.707%	-0.184%	2.38%	0.0177%
CN(C)CCCN1c2ccccc2CCc2ccccc21	-0.201%	2.87%	0.728%	1.54%	6.76%	3.35%	3.17%	2.4%	-0.367%	2.4%
CC(=O)Oc1ccccc1C(=O)O	0.978%	2.47%	1.52%	1.57%	2.08%	4%	0.311%	-1.34%	2.68%	-16%
CN1CCN(C2=Nc3ccccc3Oc3ccc(Cl)cc32)CC1	-0.96%	1.38%	-0.128%	1.22%	6.27%	-0.859%	1.57%	4.37%	-2.03%	0.859%
CCOc1nc2cccc(C(=O)O)c2n1Cc1ccc(-c2ccccc2-c2nnn[nH]2)cc1	0.354%	-0.496%	0.489%	-0.089%	0.622%	1.65%	1.93%	-0.153%	0.98%	-0.345%
NS(=O)(=O)c1cc2c(cc1C(F)(F)F)NC(Cc1ccccc1)NS2(=O)=O (stereo not given)	-1.42%	2.24%	-1.56%	-0.0939%	-0.621%	1.26%	-0.523%	-1.96%	0.355%	0.995%
CC#CCn1c(N2CCC[C@@H](N)C2)nc2c1c(=O)n(Cc1nc(C)c3ccccc3n1)c(=O)n2C	-0.103%	-1.17%	-2.97%	-0.000837%	0.6%	-0.836%	-2.39%	-2.46%	-1.81%	-0.213%
C[C@@H](CN1CC(=O)NC(=O)C1)N1CC(=O)NC(=O)C1	-0.213%	0.752%	1.24%	0.711%	0.0185%	-0.816%	2.52%	-0.536%	-1.35%	-1.67%
Cn1c(=O)c2c(ncn2CC(O)CO)n(C)c1=O (stereo not given)	1.16%	3.99%	1.95%	1.42%	2.44%	-0.962%	2.09%	1.65%	3.1%	-0.692%
O=C1[C@H](CC[C@H](O)c2ccc(F)cc2)[C@@H](c2ccc(O)cc2)N1c1ccc(F)cc1	0.15%	-1.79%	1.88%	-0.813%	-0.454%	-1.33%	-0.443%	-2.25%	-5.97%	0.864%
CN(C)CCCOc1nn(Cc2ccccc2)c2ccccc12	13.9%	-2.22%	24.6%	5.76%	18.9%	14.8%	40.8%	18.5%	-1.11%	0.197%
O=C1c2cccc3c2[C@H](CCC3)CN1[C@@H]1CN2CCC1CC2	1.6%	0.267%	-0.559%	0.719%	1.18%	1.03%	-3.52%	-0.551%	0.132%	0.79%
CCCc1cc(C(N)=S)ccn1	-2.06%	-0.994%	-2.65%	-1.15%	-0.973%	0.551%	-2.9%	-2.46%	-0.254%	0.671%
NCCS(=O)(=O)O	0.304%	1.36%	0.217%	0.788%	0.579%	1.43%	-2.23%	-0.945%	0.882%	-0.421%
COCCc1ccc(OCC(O)CNC(C)C)cc1 (stereo not given)	0.745%	0.102%	1.22%	2.73%	2.04%	1.92%	-0.726%	0.382%	2.97%	-0.552%
